Source: PubChem BioAssay (EPA / NIEHS)
Inconclusive results are not listed. The source made the active and inactive calls. Rule for the calls: active = hit-call score of the fitted dose curve at least 0.9, where 1 is the maximum; inconclusive = response in the unintended direction; inactive = score below 0.9.

biological target: human RAR-related Orphan Receptor gamma (RORg), RORC (gene 6097) (UniProt P51449); assay: ATG_RORg_TRANS: Attagene TRANS-FACTORIAL HepG2 Assay for human RAR-related Orphan Receptor gamma (RORg) (AID 2283011)
Method in brief: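 First, HepG2 liver cells were transfected with GAL4-UAS-driven reporter constructs and the RORg-Gal4 fusion. Next, they were treated with chemical for 24 h. Finally, reporter mRNA was quantified by RT-PCR and capillary electrophoresis, with upward activity fitted against DMSO.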

Sequence of human RAR-related Orphan Receptor gamma (RORg), RORC (gene 6097) (P51449 whole entry, looked up, the tested form may be a part): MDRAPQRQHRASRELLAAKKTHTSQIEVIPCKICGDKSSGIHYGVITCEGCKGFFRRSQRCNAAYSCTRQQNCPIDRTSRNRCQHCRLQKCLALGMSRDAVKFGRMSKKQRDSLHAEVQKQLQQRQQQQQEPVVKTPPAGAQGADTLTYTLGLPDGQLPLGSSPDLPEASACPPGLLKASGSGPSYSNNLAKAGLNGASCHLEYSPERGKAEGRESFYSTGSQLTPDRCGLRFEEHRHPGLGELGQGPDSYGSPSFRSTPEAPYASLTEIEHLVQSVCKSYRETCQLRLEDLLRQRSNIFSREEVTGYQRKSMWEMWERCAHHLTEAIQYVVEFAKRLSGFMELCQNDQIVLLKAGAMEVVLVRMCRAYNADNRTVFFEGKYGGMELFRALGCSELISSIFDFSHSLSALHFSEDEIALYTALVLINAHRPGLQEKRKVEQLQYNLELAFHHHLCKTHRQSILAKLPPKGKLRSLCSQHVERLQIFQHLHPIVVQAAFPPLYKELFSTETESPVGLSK

Structure (SMILES) | outcome
CN(C)c1ccc(N=O)cc1 | inactive
CN(CCCC(O)c1cccnc1)N=O (stereo not drawn) | inactive
C[C@]12CC[C@@H](O)C[C@@H]1CC[C@@H]1[C@@H]2CC[C@]2(C)C(=O)CC[C@@H]12 | inactive
CC(C=O)Cc1ccc2c(c1)OCO2 (stereo not drawn) | inactive
C#CCOC(=O)/C=C(C)/C=C/CC(C)CCCC(C)C (stereo not drawn) | inactive
Nc1ccc(N)cc1 | inactive
COCC(=O)N(c1c(C)cccc1C)[C@H](C)C(=O)OC | inactive
CCOP(=O)(OCC)SCCSCC | inactive
NC(=O)CCl | inactive
CCCCOC(C)=O | inactive
Brc1c(Br)c(Br)c(Oc2c(Br)c(Br)c(Br)c(Br)c2Br)c(Br)c1Br | inactive
OC(Cc1ccccc1Cl)(Cn1cncn1)C1(Cl)CC1 (stereo not drawn) | inactive
CCCCCCCCCCBr | inactive
COC(F)(C(F)(F)C(F)(F)F)C(F)(C(F)(F)F)C(F)(F)F (stereo not drawn) | inactive
CCCCN(CCCC)C(=S)[S-].CCCCN(CCCC)C(=S)[S-].[Ni+2] | inactive
CCCCCCCCCCCCCl | inactive
Cc1cc(-c2cc(C)c(N)c(C)c2)cc(C)c1N | inactive
COc1ccccc1N | inactive
CC(C)=CC1C(C(=O)OCc2cccc(Oc3ccccc3)c2)C1(C)C (stereo not drawn) | inactive
Nc1c(Oc2ccccc2)cc(O)c2c1C(=O)c1ccccc1C2=O | inactive
O=C(NC(=O)c1c(F)cccc1F)Nc1cc(Cl)c(F)c(Cl)c1F | inactive
CC(C)[N+](=O)[O-] | inactive
C=CCCl | inactive

biological target: Retinoic acid receptor RXR-alpha (Homo sapiens) (UniProt P19793); assay: ATG_RXRa_TRANS: Attagene TRANS-FACTORIAL HepG2 Assay for human Retinoid X Receptor alpha (RXRa) (AID 2283012)
Method in brief: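 TRANS format reporting activity of exogenous RXRa-Gal4 chimera in transiently transfected HepG2, 24 h exposure. Reporter transcripts quantified by RT-PCR with capillary electrophoresis, with gain of signal scored relative to DMSO.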

Sequence of Retinoic acid receptor RXR-alpha (Homo sapiens) (P19793 whole entry, looked up, the tested form may be a part): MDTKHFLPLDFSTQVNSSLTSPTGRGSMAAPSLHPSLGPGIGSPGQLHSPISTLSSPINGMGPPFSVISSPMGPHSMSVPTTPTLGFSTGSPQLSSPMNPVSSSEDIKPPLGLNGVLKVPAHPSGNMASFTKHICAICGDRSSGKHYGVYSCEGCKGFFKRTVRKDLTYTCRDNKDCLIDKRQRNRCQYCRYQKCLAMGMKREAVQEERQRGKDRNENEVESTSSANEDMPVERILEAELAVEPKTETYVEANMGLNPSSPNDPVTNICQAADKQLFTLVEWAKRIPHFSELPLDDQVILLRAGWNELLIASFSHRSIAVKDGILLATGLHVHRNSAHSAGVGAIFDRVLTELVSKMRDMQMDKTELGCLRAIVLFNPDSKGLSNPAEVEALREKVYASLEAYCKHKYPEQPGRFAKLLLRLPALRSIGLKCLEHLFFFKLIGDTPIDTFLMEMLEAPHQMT

Structure (SMILES) | outcome
CC(C)CC(C)(c1ccc(O)cc1)c1ccc(O)cc1 | inactive
CN(CCCC(O)c1cccnc1)N=O (stereo not drawn) | inactive
CC(C=O)Cc1ccc2c(c1)OCO2 (stereo not drawn) | inactive
Nc1ccc(N)cc1 | inactive
O=C(O)C1(c2ccc3c(c2)OC[C@H](Cc2ccc(-c4ccccc4)cc2)[C@H]3O)CCCC1 | inactive
NC(=O)CCl | inactive
O=C1c2ccccc2C(=O)C1C(=O)C(c1ccccc1)c1ccc(Cl)cc1 (stereo not drawn) | inactive
Oc1c(Br)cc(Br)cc1Br | inactive
Brc1c(Br)c(Br)c(Oc2c(Br)c(Br)c(Br)c(Br)c2Br)c(Br)c1Br | inactive
OC(Cc1ccccc1Cl)(Cn1cncn1)C1(Cl)CC1 (stereo not drawn) | inactive
CCCCCCCCCCBr | inactive
Cc1cc(-c2cc(C)c(N)c(C)c2)cc(C)c1N | inactive
COc1ccccc1N | inactive
Nc1c(Oc2ccccc2)cc(O)c2c1C(=O)c1ccccc1C2=O | inactive
Cc1ccc2nc3sc(=O)sc3nc2c1 | inactive
